# Laboratory results: PubChem BioAssay AID1650 (Southern Research Specialized Biocontainment Screening …, 2009)
# Entries with a potency or affinity are not part of this list. A number with no mark means an inactive call. How the calls were made is not given here.
# Assay: mammalian cell viability reduction – secondary assay, cytotoxicity control for West Nile virus antiviral project, dose response (AID 1650)
# Conditions: Mammalian host cell viability, cytotoxicity counter-screen; series mostly up to 10 µM; viability: at the top concentration
row,SMILES,viability
1,O=[N+]([O-])c1ccc(Cl)c(/C=N/n2c(C3CCCCC3)n[nH]c2=S)c1,75% [at 20 µM]
2,Cc1ccc2[nH]c(=O)c(CN(CCCN(C)C)C(=O)Nc3ccc(Cl)cc3)cc2c1,74.7%
3,CCOc1cc(/C=N/N=C(\N)c2nonc2N)cc(Br)c1OCc1cccc2ccccc12,70.8% [at 20 µM]
4,CN1CCCC1CCNc1ccc2c(=O)c3ccccc3oc2c1 (centres undefined),72%
5,CCN1CCN(CCCNC(=O)C2CCCN(c3nc4c(C)cc(C)cc4s3)C2)CC1 (centres undefined),86.5%
6,CCOC(=O)C1(Cc2cccc(OC)c2)CCCN(C(=O)c2ccccc2C)C1 (centres undefined),80.7%
7,CCCCc1nc2ccccc2c(N)c1CCC (tested in a mixture with another compound),81.9%
8,CCc1ccc2nc(N(CCCN(C)C)C(=O)c3ccc(S(=O)(=O)N4CCCc5ccccc54)cc3)sc2c1,82.3%
9,COc1ccc(Cl)cc1NC(=O)c1nnn(CC(=O)Nc2cc(C)cc(C)c2)c1N,79.6% [at 20 µM]
10,Cc1cc(OCc2cc(C(=O)NCCN3CCCCC3CO)no2)cc(C)c1Cl (centres undefined),77.3% [at 20 µM]
11,COc1cc2cc(CN(CCc3ccccc3C)C(=S)NCCCN(C)C)c(=O)[nH]c2cc1OC,88.3%
12,C=CCNC(=O)c1ccc(-c2nc(-c3ccc(Cl)cc3Cl)cs2)cc1,81.2%
13,Cc1nn(Cc2ccc(Cl)cc2)c(C)c1NC(=O)CSc1nc2c(c(C(F)(F)F)n1)CCc1ccccc1-2,79.5% [at 20 µM]
14,Cn1c(N)c(C(=O)CSc2nc3ccccc3c(=O)n2CCCN2CCOCC2)c(=O)n(C)c1=O,87.8%
15,CCOC(=O)N1CCC(N2C(=O)c3ccccc3C2Nc2cc(C)cc(C)c2)CC1 (centres undefined),84.1% [at 20 µM]
16,COc1cc2c(O)c3c(c(-c4ccc5c(c4)OCO5)c2cc1OC)C(=O)OC3,79.7% [at 20 µM]
17,CCN(CC)CCCNC(=O)c1[nH]c2ccccc2c1Sc1ccc(Cl)cc1,84.4%
18,CC(CN1CCCC1)C(=O)NN (centres undefined),90.7% [at 20 µM]
19,COc1cc2c(OC(C)=O)c3c(c(-c4ccc5c(c4)OCO5)c2cc1OC)C(=O)OC3,91%
20,NS(=O)(=O)c1ccc(NC(=O)c2cc(-c3cc(Cl)ccc3O)n[nH]2)cc1,102%
21,O=C(Nc1ccc(Nc2ccccc2)cc1)C(Cl)Cl,78.6%
22,CCCc1nc2c(c(=O)c3ccccc3n2C)c(=O)n1C1CCCCCC1,76.9% [at 20 µM]
23,O=C(CCN1C(=O)/C(=C/c2ccccc2F)SC1=S)NCCc1ccc(O)cc1,80.4% [at 20 µM]
24,CC(NC(=O)/C=C/c1cnc2ccccc2n1)C12CC3CC(CC(C3)C1)C2 (centres undefined),78.4%
